Our source for the inhibition values is PubChem BioAssay AID588727 (Southern Research Specialized Biocontainment Screening …, 2011).

The assay can be described thus: inhibitors of VEEV TC-83 cytopathic effect, confirmation, Vero cells (AID 588727). The conditions noted are these: VEEV TC-83 cytopathic effect inhibition, at 20 µM. In general terms: Cytopathic effects are the visible damage that an infection or toxin causes in cultured cells.
Setting [1] is: stronger effect = higher value unless noted.

About 450 (0.13%) of roughly 350,000 compounds were called active. The rule behind the calls is not given here. The list is a sample of the results. Results with a measured potency or affinity are listed apart.

As usually defined, the inhibition is the share of the control response that was lost under treatment. Consider `CC1=C(C(=O)NC2CCCc3c2cnn3-c2cccc(C)c2C)OCCO1` (configuration not stated), for which the inhibition under setting [1] is 1.75% (inactive).
On to `O=C(CSc1nnc(Cc2ccccc2)c(=O)[nH]1)Nc1ccccc1`, for which, under setting [1], the inhibition is 1.19% (inactive).
The same measure, in the same setting: the result for `CC1CCCC(=NNC(=O)C2COc3ccccc3O2)C1` (configuration not stated) reads 1.68% (inactive); that for `C=CCNc1n[nH]c(=S)s1`, 0.53% (inactive).
Turning to `Cc1cc(/C=C(\C#N)C(=O)Nc2ccccc2)c(C)n1-c1cccnc1`, the inhibition under setting [1] is 4.21% (inactive).
Still for that read-out and setting: for `CCC(NC(=O)Cc1c(C)c2cc3c(cc2oc1=O)OC(C)(C)CC3)C(=O)O` (configuration not stated) the value was 0.65% (inactive); for `C(=N\N1CCN(C(c2ccccc2)c2ccccc2)CC1)/c1ccc2c(c1)OCO2`, “inactive”; for `COC(=O)c1c(C)[nH]c(C(=O)C(C)OC(=O)c2c(C)noc2C)c1C` (configuration not stated), “inactive”.
Same read-out and setting: for `O=C1N=C(N2CCOCC2)SC1=C1CCCCC1` the value was 1.03% (inactive).
The same measure, in the same setting: the result for `Cc1cccc(N2CCN(Cc3nc(-c4cccc(Cl)c4)oc3C)CC2)n1` reads “inactive”; that for `Cc1oc(-c2ccc(Cl)cc2)nc1CN1CCC(C(=O)NCC2CCCO2)CC1` (configuration not stated), 0.22% (inactive).
Take `Cc1oc(-c2ccc(Cl)cc2)nc1CN1CCC(C(=O)NCCCN2CCOCC2)CC1`: under setting [1], the inhibition was 2.07% (inactive).
In the case of `Cc1cc(N2CCN(Cc3nc(-c4ccc(F)cc4)oc3C)CC2)cc(C)n1`, the inhibition under setting [1] is 0.13% (inactive).
Same read-out and setting: the result for `Cc1ccccc1-c1nc(CN2CCC(C(=O)NCCCN3CCCC(C)C3)CC2)c(C)o1` (configuration not stated) reads 9.38% (inactive); that for `CCN(CCNC(=O)C1CCN(Cc2nc(-c3ccc(Cl)cc3)oc2C)CC1)c1ccccc1`, “inactive”.
Still for that read-out and setting: for `CC(=O)c1cccc(-n2c(CCC(=O)O)ccc2-c2cccs2)c1` the value was “inactive”; for `COc1ccc(-c2nnc(SCC(=O)c3cccs3)n2-c2ccc(Cl)cc2)cc1`, 8.15% (inactive); for `O=C(N/N=C/c1cccnc1)C12CC3CC(CC(C3)C1)C2`, 2.16% (inactive).
Same read-out and setting: the result for `Cc1[nH]c2ccc(F)cc2c1CCN(Cc1cccnc1)C(=S)Nc1cccc(F)c1` reads 2.61% (inactive).
As to `O=C(O)/C(=C\c1ccc(-c2ccc(F)cc2)o1)c1ccccc1`, the inhibition under setting [1] was 1.57% (inactive).
Consider `CN(C)CC1CC/C(=C\c2ccc(O)cc2)C1=O` (configuration not stated), for which the inhibition result under setting [1] was “inactive”.
On the same count and under the same terms, the result for `COc1cccc(/C=C2/CCC(CN(C)C)C2=O)c1` (configuration not stated) reads 48.7% (inactive); that for `O=C(CSc1nc2c([nH]c3ccccc32)c(=O)n1-c1ccccc1F)NCC1CCCO1` (configuration not stated), 9.1% (inactive); that for `CCCN(Cc1nnc(-c2cccs2)o1)C(=O)c1cccc(S(=O)(=O)N2CCOCC2)c1`, 3.36% (inactive).
On the same count and under the same terms, the result for `O=C(c1cc(S(=O)(=O)N2CCCCC2)ccc1F)N1CCCCC1` reads 2.62% (inactive).
Still for that read-out and setting: for `Cc1nn(-c2ccccn2)c(C)c1Oc1ccccc1O` the value was 0.59% (inactive); for `Cc1cc(C)nc(-n2nc(C)c(Oc3ccccc3O)c2C)n1`, 2.08% (inactive); for `CCOc1ccc(-c2ccc(SCc3ccccn3)nn2)cc1`, 8.3% (inactive).
In the case of `Cc1[nH]c(C)c(S(=O)(=O)N2CCN(c3cccc(Cl)c3)CC2)c1C(=O)N1CCCC1`, the inhibition under setting [1] is 1.13% (inactive).
The same measure, in the same setting: for `Cc1[nH]c(C)c(S(=O)(=O)N2CCN(c3cccc(C(F)(F)F)c3)CC2)c1C(=O)N1CCCC1` the value was 0.9% (inactive); for `S=C(NCCCN1CCOCC1)N1CCN(c2nc(-c3ccc(Cl)cc3)cs2)CC1`, 1.38% (inactive).
Take `N=C1C(c2nc(-c3ccc(F)cc3)cs2)=C(O)CN1CCCN1CCOCC1`: the inhibition reads like this: (stronger effect = higher value) 1.67% (inactive); (measured here: 10K pilot screen inhibition, stronger effect = higher value) 0.31%.
On to `CCc1cc(=O)oc2cc(C)cc(OC(C)C(=O)NCCN3CCOCC3)c12` (configuration not stated), for which the inhibition under setting [1] was 2.06% (inactive).
Same read-out and setting: for `CC(C)CCSc1nc2ccccc2[nH]1` the value was 0.68% (inactive); for `COc1ccc(OC)c(C(=O)COC(=O)COc2ccccc2F)c1`, 0.88% (inactive).
Still for that read-out and setting: for `Cc1ccc(OCCCCN2CCC(C)CC2)c(Br)c1` the value was 0.3% (inactive); for `Cc1ccc(OCCCCN2CCCCC2)c(Br)c1`, “inactive”; for `CN(Cc1ccccc1)C(=O)COC(=O)c1cc(Cl)nc(Cl)c1`, 2.37% (inactive).
Consider `Cc1ccc(NC(=O)c2cccc(S(=O)(=O)N3CCN(C)CC3)c2)cc1F`, for which, under setting [1], the inhibition entry is “inactive”.
On the same count and under the same terms, the result for `COC(=O)c1c(NC(=O)c2ccccc2)sc2c1CC(C)(C)NC2(C)C` reads 1.35% (inactive).
Take `CCOc1ccc(C(=O)Nc2sc3c(c2C(=O)OC)CC(C)(C)NC3(C)C)cc1`: the inhibition under setting [1] is 10.2% (inactive).
For `COc1ccc(NC(=O)C2CCN(S(=O)(=O)c3cccc4nonc34)CC2)cc1`, the inhibition under setting [1] is 1.18% (inactive).
Regarding `O=C(O)c1cccc(N/N=C/c2cc(Br)cc(Br)c2O)c1`, the inhibition under setting [1] is 0.48% (inactive).
As for `O=C(O)c1ccccc1NN=Cc1ccccc1`, the inhibition under setting [1] is 0.89% (inactive).
The same measure, in the same setting: the result for `COc1ccc(CN2CCN(c3ccccc3F)CC2)cc1O` reads 0.89% (inactive).
Same read-out and setting: the result for `CCc1ccc(Nc2nc(N3CCOCC3)nc(N3CCOCC3)n2)cc1` reads 0.26% (inactive); that for `Cn1cc(Br)c(C(=O)NNC(=O)c2ccc(Cl)cc2)n1`, 0.65% (inactive); that for `CCCCC#Cc1cncc(C(=O)NN)c1`, 1.61% (inactive).
Still for that read-out and setting: the result for `CC1CCN(c2ccc(C(=O)O)cc2NS(=O)(=O)c2ccc(Br)cc2)CC1` reads “inactive”; that for `CC(=O)Nc1cccc(Oc2ncnc3scc(-c4ccccc4)c23)c1`, 11% (inactive); that for `CC(=O)Nc1cccc(Oc2ncnc3scc(-c4ccc(C)cc4)c23)c1`, 7.98% (inactive).
